Assay results taken from PubChem BioAssay (NCI).
About 83,000 compounds went through this panel and 20% of them were active in at least one assay; those are over-represented in the sample as a whole.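 Treatment: one concentration, 48 hours, 96-well format. Scoring: percent growth, with anything below 10 considered active.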 A number with no mark means an inactive call. Active and inactive are the calls of the source.

What follows are molecules tested on HCT-116 colon (assay: NCI-60 one-dose screen, 48 h (100 = growth as untreated, 0 = no growth, -100 = all killed)). Settings: 10 µM unless noted.
Description: Growth inhibition of the HCT-116 human tumor cell line is measured as a screen for anti-cancer activity. Cells are grown in 96 well plates and exposed to the test compound for 48 hours. Compounds are tested at a single concentration, which is 10^-5 M for most compounds. The reported endpoint is percent growth (GI% or GIPRCNT), where numbers from 0 - 100% represent growth inhibition, and numbers from -100% - 0 represent cell death. For example, a value of 40 represents 60% growth inhibition. A value of 0 means no net growth occurred over the course of the experiment. A value of -40 indicates 40% of cells at the beginning of the experiment died by the end of the experiment. A value of -100 means all cells are dead at the end of the experiment.
NCI-60 Human Tumor Cell Lines Screen was performed using the standard one-dose NCI protocol, which is described in more detail at https://dtp.cancer.gov/discovery_development/nci-60/default.htm.
Compounds with GIPRCNT values below 10 were considered active. Activity score was based on GIPRCNT using the following formula: […]
Score is 0 for GIPRCNT values of 100 or above, 50 for GIPRCNT values of 0, and 100 for GIPRCNT values of -100.
In the case of O=C1NN(C(=O)c2ccccc2)C(c2ccc(Cl)c(Cl)c2)=C/C1=C\c1ccccc1[N+](=O)[O-], the growth was 5.02% [6.75 µM] (active).
In the case of O=S(=O)(Nc1ccc2ccccc2c1)N1CCCCC1, the growth was 55%.
With COc1cccc(/C=N\Nc2ccc([N+](=O)[O-])cn2)c1O the growth was 8.72% (active).
Molecule S=C(Cc1ccccc1)N1CCN(c2ccccc2Cl)CC1 has a growth of 88.2%.
CCOC(=O)Cc1cc(Br)c(OCc2ccccc2)c(Br)c1 gave a growth of 93.8%.
With CCOC(=O)c1cc(C(=O)OCC)c(C)nc1C the growth was 105%.
CC(C)C/C=C/C=C/C(=O)N[C@@H](CC(N)=O)C(=O)N[C@@H]1C(=O)N[C@H](c2ccc(O)cc2)C(=O)N[C@H](CCCN)C(=O)N[C@H]([C@@H](C)O)C(=O)N[C@H](c2ccc(O)cc2)C(=O)N[C@H](c2ccc(O)cc2)C(=O)N[C@H]([C@H](C)O)C(=O)N[C@H](Cc2ccccc2)C(=O)N[C@H](CCCN)C(=O)N[C@H](c2ccc(O[C@H]3O[C@@H](CO)[C@@H](O)[C@@H](O)[C@H]3O[C@@H]3O[C@H](CO)[C@H](O)[C@H](O)[C@@H]3O)cc2)C(=O)N[C@H]([C@H](C)O)C(=O)N[C@H](c2ccc(O)cc2)C(=O)NCC(=O)N[C@H](CC(C)C)C(=O)N[C@H](C)C(=O)N[C@H](c2ccc(O)c(Cl)c2)C(=O)O[C@@H]1C(N)=O was tested, and the growth was 20.4%.
CCCCCCCCCCCCCCCCCC(=O)OCCCCCCCCCCCCC was tested, and the growth was 111%.
In the case of Cn1c(-c2ccccc2)cc(=O)n1-c1ccccc1, the growth was 100%.
For CCCCCCCCCCCCC1CCC(=O)O1 (stereo not given), the growth was 95.2%.
O=S(=O)(Cc1ccc(Cl)cc1Cl)c1ccc(Cl)cc1 gave a growth of 26.9%.
In the case of N#CCCn1cnc2c(N)ncnc21, the growth was 99.1%.
In the case of CCN1C(=O)C(C)C=C(C)C=C1C (stereo not given), the growth was 112%.
Cc1c(C(=O)Nc2ccccc2F)sc2c(=O)[nH]cnc12 was tested, and the growth was 88.6%.
In the case of CN(C)c1ccc(C2(Cl)c3ccccc3N(C)c3ccccc32)cc1, the growth was 5.46% (active).
Molecule COc1cc(-c2nc(-c3ccc(-c4nc5ccc(F)cc5[nH]4)cc3)no2)cc(OC)c1OC has a growth of 28.2%.
With CN(C)CC(=O)c1ccc2cc(Br)c3ccccc3c2c1 the growth was 49.3%.
Work on Cn1cnc([N+](=O)[O-])c1S(=O)(=O)Oc1cccc2ccccc12 yielded a growth of 17.8%.
Molecule CC[C@H](C)[C@H](N)C(=O)O has a growth of 115%.
For CCN(CC)CC(=O)Nc1c(C)cc(C(=O)NN)cc1C, the growth was 102%.
C[Si](C)(C)C(c1ccccc1)c1ccccc1 was tested, and the growth was 97.7%.
With O=c1c2cc(Cl)ccc2oc2ccc(OCCCCCN3CCCCCC3)cc12 the growth was 57.8%.
CC(=O)Oc1c(Cl)c(Cl)c(Cl)c(Cl)c1Cl was tested, and the growth was 99.4%.
COc1cc(C2CC(c3ccc(Cl)cc3)=NN2C(C)=O)ccc1Oc1ccnc2cc(Cl)ccc12 (stereo not given) showed a growth of 24.5%.
O=C(Cc1ccc([N+](=O)[O-])cc1)Oc1ccccc1 showed a growth of 114%.
Molecule O=C(/C=C/c1ccc(F)cc1)N1CCN(C(=O)/C=C/c2ccc(C(F)(F)F)cc2)CC1 has a growth of 98%.
Molecule c1ccc(CCn2cccc2)nc1 has a growth of 101%.
CCOC(=O)C(Cc1ccccc1)n1c(O)c(/C=N/c2ncc(Cc3ccc(Cl)cc3Cl)s2)sc1=S (stereo not given) was tested, and the growth was 1.61% (active).
In the case of CCCC(CCC)(C(N)=O)C(=O)O, the growth was 102%.
Molecule COc1ccc(-c2nc3c(c(-c4ccc(Cl)cc4)nn3-c3ccccc3)c(-c3ccc(O)cc3)c2C#N)cc1 has a growth of 12%.
CN(C)c1nc(-c2ccco2)n2nc(-c3ccc(Cl)cc3)cc2n1 showed a growth of 43.4%.
CCCCCCCCCCCCCCCCCC(=O)[O][Sn]([CH2]CCC)([CH2]CCC)[CH2]CCC was tested, and the growth was -96.2% (active).
CCOC(=O)C1C(=O)C=C(c2ccccc2)CC1c1sc(N(C)Cc2ccccc2)nc1Cl (stereo not given) showed a growth of 80.1%.
Molecule CC(=O)O[C@H]1CC[C@]2(C)[C@H]3CC=C4[C@@H]5CC(C)(C)CC[C@]5(C(=O)OCC(COC(=O)C(Cl)Cl)(COC(=O)C(Cl)Cl)NC(=O)C(Cl)Cl)CC[C@@]4(C)[C@]3(C)CC[C@H]2C1(C)C has a growth of 26.7%.
COc1ccc(C2NC(=O)c3cc4c(cc3N2)OCO4)cc1 (stereo not given) showed a growth of 14.1%.
In the case of CCN(CC)c1ccc2c(cc1=O)[C@@H](NC(C)=O)CCc1cc(OC)c(OC)c(OC)c1-2, the growth was 3.75% (active).
In the case of CC1(C)CN(CCNc2nccc(-c3c(-c4cccc(O)c4)nc4sccn34)n2)S(=O)(=O)N1, the growth was 28%.
With O=C1OCC2=C1C(c1ccccc1)c1cc3c(cc1N2CCO)CCC3 (stereo not given) the growth was 4.41% (active).
COc1ccc(-n2nc(C(=O)Nc3ccc(F)cc3)nc2-c2cc(OC)c(OC)c(OC)c2)cc1 gave a growth of 80.9%.
CC(NC(=O)c1ccccc1)C(=O)Nc1ccccc1 (stereo not given) showed a growth of 97.2%.
